Assay outcomes: PubChem BioAssay, several laboratories
Only some compounds are listed: those with a hit (about 2.1% of all), similar ones and a draw of the others.
aDG glyco up = increases alpha dystroglycan glycosylation; 360,000 tested, 0.22% active; activation, % at 10 µM; Pro5-aDG cells, alpha-DG glycosylation AlphaScreen (IIH6); 0% Pro5, 100% B10-LARGE cell signal; AID 624168;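 active = activation of at least 8% versus controls, or a plate z-score of at least 8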;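 note: Pro5 are CHO cells carrying HIG-tagged alpha-DG that lacks glycosylation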
Env fusion inh = inhibitors of HIV Env-mediated cell fusion | inhibition, % at 12.3 µM | 360,000 tested, 1.1% active | HeLa-JRFL Env/CEM21 cell fusion, luciferase;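 active = mean replicate inhibition score of at least 50 and every replicate individually at or above 50; inconclusive = only one of the two criteria met; inactive = mean below 50 and not all replicates reaching 50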;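 note: 0% = plate neutral controls and 100% = maraviroc near 300 nM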
GalR3 antagonist = antagonists of human GalR3 | inhibition, % at 3 µM | O60755 | HEK293 GalR3-CNG cAMP membrane potential fluorescence; galR3 body fused to GalR1 C-terminus | 360,000 tested, 0.44% active | AID 651719;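 active = inhibition above the screen-wide average plus 3 SD, cut at about 13% in these data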;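 note: forskolin and galanin both at EC90 stimulate the cells; cAMP rise reported by CNG channel membrane potential dye signal; 0% = forskolin plus galanin with DMSO and 100% = forskolin alone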
Gli-Sufu block = antagonists of Gli-Sufu signaling. Sufu-KO-LIGHT fibroblasts, Gli luciferase reporter luminescence. inhibition, % at 5 µM. 340,000 tested, 0.74% active. AID 588413;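 active = inhibition above about 55%, limit read from the data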;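 note: 0% = DMSO-treated cells and 100% = wells with medium but no cells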
NR2F2 inh = blocks human COUP-TFII nuclear receptor. AID 686940. inhibition, % at 8.6 µM. HEK293T NGFI-A luciferase reporter, luminescence. P24468. 370,000 tested, 0.7% active;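 active = inhibition above a per-plate cutoff, mean inhibition of test wells between control levels plus 3 SD, cut at about 38% in these data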;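 note: cells cotransfected with COUP-TFII expression vector driving the NGFI-A reporter; 0% = median of COUP-TF2 test wells and 100% = reporter-only cells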
Target sequence (P24468 whole entry, looked up): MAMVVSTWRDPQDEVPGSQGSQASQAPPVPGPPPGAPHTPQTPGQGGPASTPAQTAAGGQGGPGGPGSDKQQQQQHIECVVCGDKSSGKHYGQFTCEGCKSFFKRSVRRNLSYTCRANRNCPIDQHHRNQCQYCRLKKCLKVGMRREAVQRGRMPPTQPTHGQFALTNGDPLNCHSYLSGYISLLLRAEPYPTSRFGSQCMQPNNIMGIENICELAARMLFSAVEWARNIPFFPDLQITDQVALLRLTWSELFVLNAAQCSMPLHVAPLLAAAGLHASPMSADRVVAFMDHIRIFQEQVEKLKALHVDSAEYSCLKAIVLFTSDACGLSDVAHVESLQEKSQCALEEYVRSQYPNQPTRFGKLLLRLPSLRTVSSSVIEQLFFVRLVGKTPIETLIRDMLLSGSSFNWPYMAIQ
GalR3 antag conf = confirmation of human galanin receptor 3 antagonists; shares compounds with GalR3 antagonist; HEK293 GalR3 CNG cAMP biosensor, membrane potential fluorescence; galR3 fused to GalR1 carboxy tail; challenged with forskolin and galanin at EC90; inhibition, % at 3 µM; 1,600 tested, 59% active;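 active = inhibition above the primary screen's cutoff, the mean inhibition of all screened compounds plus 3 SD, cut at about 13% in these data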;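 note: 0% = forskolin plus galanin and 100% = forskolin alone with DMSO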
HEK-CNG parental = counter-screen for GalR3 antagonists: nonspecific agonists in parental HEK-CNG cells | shares compounds with GalR3 antagonist | AID 652268 | 1,600 tested, 10% active | activation, % at 3 µM | HEK293-CNG parental cells, cAMP membrane potential fluorescence; normalised: DMSO wells 0%, forskolin wells 100%; in the data active = activation above about 1.3%
* hit, by the source's call; i = inactive; ? = inconclusive; . = no result shown; [ ] = another dose, or the depositor's remark.

SMILES	aDG glyco up	Env fusion inh	GalR3 antagonist	Gli-Sufu block	NR2F2 inh	GalR3 antag conf	HEK-CNG parental
O=C(N/N=C/c1c(O)n(CCc2ccccc2)c(=O)[nH]c1=O)c1ccccc1O	0	13	77*	-12	0	53*	0
O=C(Cc1cc(=O)oc2cc(O)ccc12)NN=Cc1ccc(N(CCCl)CCCl)cc1	0	24	16*	-16	-11	31*	-1
O=C(NC(Cc1cnc[nH]1)C(=O)O)c1ccccc1 (stereo not given)	0	4	13*	15	-11	8	0
COC(=O)C1=C(c2cccc(C#N)c2)C[C@@H]2CC[C@H]1N2C(=O)NC1CC1	0	-7	15*	-5	-9	13*	0
C/C(=N\NC(=O)c1ccccc1)c1c(O)n(Cc2ccccc2)c(=O)[nH]c1=O	0	-6	-4	-5	-61	.	.
Cc1ccc(/C=C2\C(=O)NC(=O)N(CC3CCCO3)C2=O)s1 (stereo not given)	0	-9	16*	3	9	8	0
COC(=O)[C@H]1[C@H](CO)[C@H]2Cn3c(cccc3=O)[C@@H]1N2C(=O)C1CC1	.	0[16.7 µM]	.	.	.	.	.
O=S(=O)(c1cc(Cl)cc(Cl)c1)N1Cc2cc(-c3ccccc3)ccc2-n2nncc2C1	0	-36	-6	.	-3	.	.
CC(=O)OC1CC[C@]2(C#N)[C@H]3CC[C@]4(C)[C@H](C5C=CC(=O)O5)CCC4(O)C3CCC2(O)C1 (stereo not given in full)	0	-124	26*	2	13	22*	1.8*
NNCc1cccc(O)c1	0	21	.	2	2	.	.
O=C(N/N=C/c1c(O)n(Cc2ccc(F)cc2)c(=O)[nH]c1=O)c1ccccc1O	0	9	13*	0	-10	6	0
CCNCC(O)c1cccc(O)c1 (stereo not given)	0	-3	54*	-6	-42	68*	1
CCOc1ccc2nc(N=Nc3c(O)[nH]c(=S)[nH]c3=O)sc2c1	0	-14	-3	6	-8	.	.
CN(C)c1ccc(C(=O)N/N=C/C23CC[C@@H](O)CC2(O)CC[C@@H]2[C@@H]3CCC3(C)C(C4=CC(=O)OC4)CCC23O)cc1 (stereo not given in full)	0	-313	42*	1	36	38*	1.4*
COc1ccc(C(=O)N/N=C/C23CC[C@@H](O)CC2(O)CC[C@@H]2[C@@H]3CCC3(C)C(C4=CC(=O)OC4)CCC23O)cc1 (stereo not given in full)	0	-24	34*	-3	-6	40*	1
CCCNC(=O)[C@H]1[C@H](CO)[C@H]2Cn3c(cccc3=O)[C@H]2N1C	.	16[16.7 µM]	.	.	.	.	.
Cc1c(N=Cc2c(O)n(CCc3ccccc3)c(=O)[nH]c2=O)c(=O)n(-c2ccccc2)n1C	0	.	0	6	-6	.	.
COC(=O)C1=C(c2ccc(OC)c(OC)c2)C[C@@H]2CC[C@H]1N2C(=O)NC1CC1	0	11	15*	-15	-19	1	0
O=C(N/N=C/c1c(O)n(CCc2ccc(F)cc2)c(=O)[nH]c1=O)c1ccncc1	0	-7	25*	4	17	19*	0
CC(=O)OCC[N+](C)(C)C	0	8	44*	-1	-5	70*	1
O=C(O)C(O)(c1ccc(Cl)cc1)C1(O)CCCC1 (stereo not given)	0	.	0	.	10	.	.
CN1C(=O)C(=Cc2ccc(OCC(=O)Nc3ccccc3)cc2)C(=O)N(C)C1=O	0	.	.	0	.	.	.
CC(CC(C)(C)N1CC1)=NO	0	-4	1	4	2	.	.
CCC(=O)N1CCN(CCN=Cc2c(O)n(C)c(=O)n(C)c2=O)CC1	0	13	-3	9	0	.	.
Nc1nc(N)c2cnnn2n1	0	-7	-6	5	-9	.	.
SMILES	aDG glyco up	Env fusion inh	GalR3 antagonist	Gli-Sufu block	NR2F2 inh	GalR3 antag conf	HEK-CNG parental
O=C(CN1C(=O)[C@@H](Cc2c[nH]c3ccccc23)N=C(c2ccccc2)c2ccccc21)NC1CCCCC1	.	.	.	.	3	.	.
N#CC(C#N)=NNc1ccc(-n2ccc(C(F)(F)F)n2)cc1	0	-17	74*	76*	10	80*	1
COC(=O)C1=C(c2ccc(Cl)c(C(F)(F)F)c2)C[C@@H]2CC[C@H]1N2C(=O)NCCCOC(C)C	1	.	.	14	.	.	.
C=Cc1ccc(Cn2c(C(=O)O)c(C=O)c3ccccc32)cc1	0	4	1	-5	10	.	.
O=c1[nH]c2ccccc2n1C1CCN(C(CCc2ccccc2)c2nnnn2-c2ccc3c(c2)OCCO3)CC1 (stereo not given)	0	38	21*	.	4	17*	0
O=[N+]([O-])c1ccc(-[n+]2c(-c3ccccc3)cc(-c3ccccc3)cc2-c2ccccc2)cc1	0	17	-8	7	14	.	.
CC(C)(C#CC(=O)O)OOC(c1ccccc1)(c1ccccc1)c1ccccc1	0	17	-11	-1	-2	.	.
C1=C(c2ccccc2)CCNC1	0	17	3	1	-22	.	.
Cc1nn(Cc2ccccc2)c(C)c1C(=O)NC1CCCc2ccccc21 (stereo not given)	0	.	-2	2	10	.	.
COc1ccc(-n2c(O)c(C=NCc3ccc4c(c3)OCO4)c(=O)[nH]c2=O)cc1	0	-41	14*	-6	0	0	0
CC12CC[C@H]3[C@@H](CCC4(O)C[C@H](O)CCC34/C=N/NC(=O)c3ccccc3O)C1(O)CCC2C1=CC(=O)OC1 (stereo not given in full)	0	i	30*	4	-16	25*	0
O=C1NC(=S)N(c2ccccc2)C(=O)/C1=C/c1ccco1	0	8	-1	26	2	.	.
CC(=O)c1cn(CC(=O)NCCc2c[nH]c3ccccc23)c2ccccc12	0	?	18*	20	25	58*	0
Nc1cc(Cl)c2nonc2c1[N+](=O)[O-]	-1	i	35*	-9	-8	20*	1
COc1ccc(C(=O)C2CCCN(Cc3cnc(C)s3)C2)cc1OC (stereo not given)	0	11	-2	12	-12	.	.
Oc1ccc(C2=CCNCC2)cc1O	0	13	73*	1	-29	87*	0
Cn1c(O)c(C=NCCCCCCCCCCC(=O)O)c(=O)n(C)c1=O	0	19	17*	-29	-5	13*	0
CC1=C(C)CN2CC(C#N)=C(N)C2C1 (stereo not given)	0	.	.	.	.	.	.
N=C1c2ccccc2CN1NC(=O)c1ccco1	0	-65	13*	0	-48	2	0
